Bioassay records as filed in PubChem.
Sampled rows, rich in hits. Any-hit rate of the full collection: about 7.1%.
MCF10A rerep – A quantitative high throughput screen for small molecules that induce DNA re-replication in MCF 10a normal breast cells; Potency, µM (titrated, usually from 46.1 µM), inactives show at the top dose activity, positive = re-replication, usual class: activators; MCF 10A DNA re-replication, Hoechst nuclear intensity, 48 h; 350,000 tested, 2.9% active; note: % of control where 0% means no effect; nearly all actives have a fitted effect of over 50% in size
SW480 rerep – A quantitative high throughput screen for small molecules that induce DNA re-replication in SW480 colon adenocarcinoma cells | SW480 DNA re-replication, Hoechst DNA content imaging, 48 h | Potency, µM (titrated, usually from 46.1 µM), without a hit: at the highest dose re-replication activation, usual class: activators | 340,000 tested, 1.8% active | AID 624297, 2012; note: % of control where 0% means no effect; nearly all actives have a fitted effect of over 55% in size
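Cells (250 per well) received 23 nL compound or DMSO by pin tool and were kept 48 hr at 37 C, 5% CO2. Nuclei were then stained with Hoechst for 40 min and scanned for DNA content.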
ELG1 DNA repair – qHTS screen for small molecules that inhibit ELG1-dependent DNA repair in human embryonic kidney (HEK293T) cells expressing luciferase-tagged ELG1 | 330,000 tested, 2.3% active | HEK293T ELG1-luciferase reporter, luminescence, 16 h; DNA damage induced by 5-fluorouridine | Potency, µM (highest dose often 46.1 µM), for the others: top-dose activity change, negative = inhibition, usual class: inhibitors; note: % is set by controls: 0 for no effect and ±100 for the full control effect; nearly all actives have a fitted effect of over 55% in size
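In this reporter screen, reduction of luminescence relative to DMSO vehicle indicated activity. Compounds and 5-fluorouridine were added together to 2,000 cells per well, incubated for 16 hr at 37 °C, then developed with ONE-Glo.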
A-T KAP1 phos – qHTS Assay for Identifying a Potential Treatment of Ataxia-Telangiectasia | 320,000 tested, 0.19% active | AID 485349, 2010 | F2112 A-T fibroblasts, KAP-1 phosphorylation AlphaLISA; neocarzinostatin DNA damage 30 min before lysis | Potency, µM (top dose mostly 57.5 µM), inactives show at the highest dose activation, usual class: activators; note: % of control where 0% means no effect; nearly all actives have a fitted effect of over 45% in size
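ATM-like activity read as KAP-1 phosphorylation via AlphaLISA donor/acceptor antibody pairs after lysis and 6 hr at 25C. Cells were ATM-null patient fibroblasts (F2112, hTERT), dosed 60 min, then exposed to the DSB inducer NCS for 30 min.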
p53 reactivation – qHTS assay for re-activators of p53 using a Luc reporter; Potency, µM (top dose mostly 92.2 µM), without a hit: top-dose activity change, positive = activation, usual class: activators; 320,000 tested, 0.063% active; H1299 p53-A138V BP100-luciferase reporter, luminescence, 24 h; AID 504706, 2011; note: % of control where 0% means no effect; nearly all actives have a fitted effect of over 45% in size
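p53-null H1299 cells stably carrying temperature-sensitive p53-A138V and a BP100-luciferase reporter were pinned with compounds (4-point, 1:5 series) and held 24 hrs at 37 deg C. Luminescence was read 10 min after detection reagent.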
ELG1 genotoxic – qHTS screen for small molecules that induce genotoxicity in human embryonic kidney (HEK293T) cells expressing luciferase-tagged ELG1; HEK293T ELG1-luciferase reporter, luminescence, 16 h; Potency, µM (highest dose often 46 µM), for inactives: at the highest dose activity change, positive = activation, hits mostly activators; 330,000 tested, 1.3% active; AID 504466, 2011; note: % of control where 0% means no effect; nearly all actives have a fitted effect of over 60% in size
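Screening used a luciferase reporter fused to human ELG1 in HEK293T cells. Luminescence was read on a CCD plate imager after 16 hr exposure and 30 min ONE-Glo incubation.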
The depositor's hits bear a star; u = inconclusive; x = no result given; ! = not confirmed by another sample; [ ] = dose if it differs, or a comment. Calls come from the whole dose curve; as a rule, active = well fitted curve in the direction sought with a large enough effect; inconclusive = small, poorly fitted or top-dose-only effect, or another doubt; inactive = no such curve, though single readings can be large; an effect the other way counts as inactive or inconclusive. Potency is the fitted concentration of half-maximal effect.

SMILES	MCF10A rerep	SW480 rerep	ELG1 DNA repair	A-T KAP1 phos	p53 reactivation	ELG1 genotoxic
O=C(c1cc2nc(-c3ccccc3)cc(-c3ccccc3)n2n1)N1CCCC1	-9%	u	u	-1%	0%	-11%
Cc1cccc(C(=O)N2[C@@H](C(C)C)COc3cc(Br)ccc3S2(=O)=O)c1	8.2µM*	2%	x	x	x	x
Cc1ccc(C(=O)N/C(=C/c2ccc(-c3ccc([N+](=O)[O-])cc3)o2)C(=O)NCCCN(C)C)cc1	u	23µM*	x	x	x	x
Cc1nnc2n1N=C(c1ccc(F)cc1F)CS2	0%	-1%	11%	-3%	-7%	7%
COc1ccccc1-c1noc(-c2ccccc2)n1	13%	-3%	u	21%	u	u
Cc1ccc(N/C(N)=N/c2nc(CSc3nnc(C)s3)cc(=O)[nH]2)c(C)c1	5.8µM*	u	-11%	-3%	7%	15%
CC(C)Cn1c(CCCNC(=O)c2ccco2)nc2ccccc21	1%	10%	16%	0%	-8%	-2%
CC(=O)Nc1ccc2c(c1)Cc1c(F)cccc1-2	7%	u	x	x	x	x
Cc1ccc(NC(=O)C2CCCN(c3ncnc4c3nc3n4CCCCC3)C2)nc1 (stereo unspecified)	5%	-1%	3.3µM*	-9%	1%	-8%
CCC(=O)Nc1ccc2nc(C3CC3)n(Cc3ccccc3)c(=O)c2c1	3%	-5%	u	2%	15%	8.2µM*
S=C(Nc1ccccc1)Nc1ccc(Cl)cc1Cl	0%	-2%	8%	1%	u	21µM*
CC1(C(=O)OCC(=O)Nc2cc(S(=O)(=O)N3CCOCC3)ccc2Cl)CC1(Cl)Cl (stereo unspecified)	11%	-2%	x	x	x	x
O=C(NN=Cc1ccc2c(c1)OCO2)c1ccccc1	28%	48%	x	x	x	x
Cn1c2ccsc2c2ncn(Cc3ccc(F)cc3)c(=O)c21	u	0.26µM*	u	4%	-8%	-1%
CCN(CC)P(=O)(Nc1cccc(C(F)(F)F)c1)c1ccc(N(C)C)cc1NC(=O)c1ccco1 (stereo unspecified)	0.82µM*	-1%	21µM*	-4%	3%	-17%
Cc1cc(N2CCN(C)CC2)nc2ccc(NC(=S)N3CCN(c4cccc(Cl)c4)CC3)cc12	7.3µM*	9.2µM*	6%	2%	-1%	7%
Cc1ccc(/C=C(\C#N)C(=O)NCC2CCCO2)o1 (stereo unspecified)	4%	-5%	u	2%	u	12%
COc1cccc(OC)c1C(=O)NNC(=O)c1cccc(COc2ccc3c(c2)CCC3)c1	17%	8%	u	-1%	u	0.37µM*
COC(=O)c1ccc(CSc2cc(C)c3ccccc3n2)o1	12%	0%	u	32µM*	13%	0%
O=C(Nc1ccccc1OCc1ccccc1)c1ccccc1Br	0.58µM*	u	11%	-1%	6%	0%
N/C(=N\OC(=O)c1ccco1)c1cccc(Br)c1	-2%	0%	u	4%	23%	8.2µM*
COc1ccc(C(=O)NCCC2=CCCCC2)cc1	2%	-1%	u	-6%	u	1.5µM*
CCn1c2ccccc2c2cc(/C=N/NC(=O)c3ccccc3C)ccc21	4.6µM*	13µM*	0%	7%	u	u
COc1ccc(/C=C2\CCCc3c2nc2ccccc2c3C(=O)O)cc1OC	x	x	u	27%	3%	8%
Cc1cccc(NC(=O)[C@@H](CC(C)C)NC(=O)[C@@H]2Cc3ccccc3CN2)c1	-3%	6%	u	13%	5%	3%
SMILES	MCF10A rerep	SW480 rerep	ELG1 DNA repair	A-T KAP1 phos	p53 reactivation	ELG1 genotoxic
O=c1c2ccccc2nc(COc2ccccc2)n1/N=C/c1ccc(O)cc1O	1%	20%	u	-3%	5%	-3%
O=C1c2ccccc2C(=O)c2c1ncn2-c1ccccc1	u	16µM*	-22%	5%	27%	-3%
CNC(=O)COC(=O)c1ccc2c(c1)NC(=O)C1CCCN21 (stereo unspecified)	x	x	12%	1%	-3%	18%
CC1=NN(C(=O)c2ccc(Cl)cc2)C(O)(c2ccccc2)C1 (stereo unspecified)	15µM*	u	-7%	-1%	-2%	0%
O=C(Nc1ccc(N2CCN(C(=O)c3ccc(Cl)cc3)CC2)cc1)c1ccc(Br)o1	u	3%	21µM*	1%	3%	-7%
Cn1c(=O)cc(OCCCC(=O)N2CCN(c3ccccc3)CC2)c2ccccc21	9.2µM*	-1%	5%	10%	2%	4%
COc1cc(/C=N\NS(=O)(=O)c2ccccc2)cc(OC)c1OC	-2%	1%	9%	-3%	x	2%
N#C/C(=C\c1ccccc1C(F)(F)F)C(=O)Nc1ccccc1	4%	-5%	3%	11%	1%	1%
CC(C)=Nc1ccccc1C1COC(=O)C1=N (stereo unspecified)	-70%	0.52µM*	-7%	2%	3%	-2%
CC(C)c1ccc(NC(=O)CSc2n[nH]c(=O)n2C2CC2)cc1	7%	7%	-2%	8%	-25%	9%
CC1(C)Oc2ccc3ccc(=O)oc3c2/C(=C/NNC(N)=O)C1=O	0%	-12%	7%	9%	3%	u
CCCCOC(=O)c1ccc(NC(=O)C(=O)CC(=O)c2ccc(OC)cc2)cc1	15µM*	0%	-20%	-2%	-5%	-2%
O=C(c1cc(-c2ccc(Cl)cc2)on1)N1CCCC1	-3%	-20%	u	1%	u	2.9µM*
